Test results published in publication PMC9911399, “Two distinct binding modes provide the RNA-binding protein RbFox with extraordinary sequence specificity”.
Numbering of substitutions follows the chain as printed; changes in the protein carry UniProt numbers. Whole data set: some 16,000 sequences, median “ka relative to ugcaugu” near 0.096, cut for the highest 2% near 0.35. Many of the other results were omitted from the sample, so the highest values are more common in it than they were.

T1: RBFOX1 RRM RbFoxmut (Fox-RRM*) (Homo sapiens, UniProt Q9NWB1 109-208, R118D;E147R;N151S;E152T)
T1 sequence: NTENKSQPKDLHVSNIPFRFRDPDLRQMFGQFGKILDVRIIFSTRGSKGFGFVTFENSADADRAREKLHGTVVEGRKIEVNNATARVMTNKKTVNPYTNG

B1: CACUACA (DNA:RNA)
RNA: GGGAGACCGGAAUUCAGAUUGUCCCACUACAUUAAAUCCCGUCGUAGCCACCA
DNA 1: CAATCTGAATTCCGGTCTCCC
DNA 2: TGGTGGCTACGACGGGATT
B2: UUAGGGA (DNA:RNA)
RNA: B1 RNA with C25U, A26U, C27A, U28G, A29G, C30G
DNA 1: CAATCTGAATTCCGGTCTCCC
DNA 2: TGGTGGCTACGACGGGATT
B3: AGCCGCU (DNA:RNA)
RNA: B1 RNA with C25A, A26G, U28C, A29G, A31U
DNA 1: CAATCTGAATTCCGGTCTCCC
DNA 2: TGGTGGCTACGACGGGATT
B4: GCUCAAC (DNA:RNA)
RNA: B1 RNA with C25G, A26C, C27U, U28C, C30A, A31C
DNA 1: CAATCTGAATTCCGGTCTCCC
DNA 2: TGGTGGCTACGACGGGATT
B5: UCGCGAA (DNA:RNA)
RNA: B1 RNA with C25U, A26C, C27G, U28C, A29G, C30A
DNA 1: CAATCTGAATTCCGGTCTCCC
DNA 2: TGGTGGCTACGACGGGATT
B6: UGACUUG (DNA:RNA)
RNA: GGGAGACCGGAAUUCAGAUUGUCCUGACUUGUUAAAUCCCGUCGUAGCCACCA
DNA 1: CAATCTGAATTCCGGTCTCCC
DNA 2: TGGTGGCTACGACGGGATT
B7: AUCCGCU (DNA:RNA)
RNA: B1 RNA with C25A, A26U, U28C, A29G, A31U
DNA 1: CAATCTGAATTCCGGTCTCCC
DNA 2: TGGTGGCTACGACGGGATT
B8: AAGCAUA (DNA:RNA)
RNA: B1 RNA with C25A, C27G, U28C, C30U
DNA 1: CAATCTGAATTCCGGTCTCCC
DNA 2: TGGTGGCTACGACGGGATT
B9: AAGCAUC (DNA:RNA)
RNA: B1 RNA with C25A, C27G, U28C, C30U, A31C
DNA 1: CAATCTGAATTCCGGTCTCCC
DNA 2: TGGTGGCTACGACGGGATT
B10: AAGCAUG (DNA:RNA)
RNA: B6 RNA with U25A, G26A, A27G, U29A
DNA 1: CAATCTGAATTCCGGTCTCCC
DNA 2: TGGTGGCTACGACGGGATT
B11: CCAUGCC (DNA:RNA)
RNA: B1 RNA with A26C, C27A, A29G, A31C
DNA 1: CAATCTGAATTCCGGTCTCCC
DNA 2: TGGTGGCTACGACGGGATT
B12: GCAUGCC (DNA:RNA)
RNA: B1 RNA with C25G, A26C, C27A, A29G, A31C
DNA 1: CAATCTGAATTCCGGTCTCCC
DNA 2: TGGTGGCTACGACGGGATT
B13: ACAUGCG (DNA:RNA)
RNA: B1 RNA with C25A, A26C, C27A, A29G, A31G
DNA 1: CAATCTGAATTCCGGTCTCCC
DNA 2: TGGTGGCTACGACGGGATT
B14: GCAUGCA (DNA:RNA)
RNA: B1 RNA with C25G, A26C, C27A, A29G
DNA 1: CAATCTGAATTCCGGTCTCCC
DNA 2: TGGTGGCTACGACGGGATT
B15: GCAUGCG (DNA:RNA)
RNA: B1 RNA with C25G, A26C, C27A, A29G, A31G
DNA 1: CAATCTGAATTCCGGTCTCCC
DNA 2: TGGTGGCTACGACGGGATT
B16: GCCUGCC (DNA:RNA)
RNA: B1 RNA with C25G, A26C, A29G, A31C
DNA 1: CAATCTGAATTCCGGTCTCCC
DNA 2: TGGTGGCTACGACGGGATT
B17: CGAUGCA (DNA:RNA)
RNA: B1 RNA with A26G, C27A, A29G
DNA 1: CAATCTGAATTCCGGTCTCCC
DNA 2: TGGTGGCTACGACGGGATT
B18: GCAUCCC (DNA:RNA)
RNA: B1 RNA with C25G, A26C, C27A, A29C, A31C
DNA 1: CAATCTGAATTCCGGTCTCCC
DNA 2: TGGTGGCTACGACGGGATT
B19: GAAUGCA (DNA:RNA)
RNA: B1 RNA with C25G, C27A, A29G
DNA 1: CAATCTGAATTCCGGTCTCCC
DNA 2: TGGTGGCTACGACGGGATT
B20: GAUUGCA (DNA:RNA)
RNA: B1 RNA with C25G, C27U, A29G
DNA 1: CAATCTGAATTCCGGTCTCCC
DNA 2: TGGTGGCTACGACGGGATT
B21: GCAUUAA (DNA:RNA)
RNA: B1 RNA with C25G, A26C, C27A, A29U, C30A
DNA 1: CAATCTGAATTCCGGTCTCCC
DNA 2: TGGTGGCTACGACGGGATT
B22: GUCCGCA (DNA:RNA)
RNA: B1 RNA with C25G, A26U, U28C, A29G
DNA 1: CAATCTGAATTCCGGTCTCCC
DNA 2: TGGTGGCTACGACGGGATT
B23: ACGCACA (DNA:RNA)
RNA: B1 RNA with C25A, A26C, C27G, U28C
DNA 1: CAATCTGAATTCCGGTCTCCC
DNA 2: TGGTGGCTACGACGGGATT
B24: GCCGUUU (DNA:RNA)
RNA: B6 RNA with U25G, G26C, A27C, C28G, G31U
DNA 1: CAATCTGAATTCCGGTCTCCC
DNA 2: TGGTGGCTACGACGGGATT
B25: UCGUGAC (DNA:RNA)
RNA: B1 RNA with C25U, A26C, C27G, A29G, C30A, A31C
DNA 1: CAATCTGAATTCCGGTCTCCC
DNA 2: TGGTGGCTACGACGGGATT
B26: UCACAUA (DNA:RNA)
RNA: B6 RNA with G26C, U29A, G31A
DNA 1: CAATCTGAATTCCGGTCTCCC
DNA 2: TGGTGGCTACGACGGGATT
B27: AUAUGCA (DNA:RNA)
RNA: B1 RNA with C25A, A26U, C27A, A29G
DNA 1: CAATCTGAATTCCGGTCTCCC
DNA 2: TGGTGGCTACGACGGGATT
B28: GUAUGCA (DNA:RNA)
RNA: B1 RNA with C25G, A26U, C27A, A29G
DNA 1: CAATCTGAATTCCGGTCTCCC
DNA 2: TGGTGGCTACGACGGGATT
B29: GGAUGCA (DNA:RNA)
RNA: B1 RNA with C25G, A26G, C27A, A29G
DNA 1: CAATCTGAATTCCGGTCTCCC
DNA 2: TGGTGGCTACGACGGGATT
B30: UCCCGUA (DNA:RNA)
RNA: B6 RNA with G26C, A27C, U29G, G31A
DNA 1: CAATCTGAATTCCGGTCTCCC
DNA 2: TGGTGGCTACGACGGGATT
B31: CCCUGAA (DNA:RNA)
RNA: B1 RNA with A26C, A29G, C30A
DNA 1: CAATCTGAATTCCGGTCTCCC
DNA 2: TGGTGGCTACGACGGGATT
B32: CUGAAUC (DNA:RNA)
RNA: B1 RNA with A26U, C27G, U28A, C30U, A31C
DNA 1: CAATCTGAATTCCGGTCTCCC
DNA 2: TGGTGGCTACGACGGGATT
B33: UGAUUGU (DNA:RNA)
RNA: B6 RNA with C28U, U30G, G31U
DNA 1: CAATCTGAATTCCGGTCTCCC
DNA 2: TGGTGGCTACGACGGGATT
B34: UGAAUGU (DNA:RNA)
RNA: B6 RNA with C28A, U30G, G31U
DNA 1: CAATCTGAATTCCGGTCTCCC
DNA 2: TGGTGGCTACGACGGGATT
B35: CUGAAUG (DNA:RNA)
RNA: B1 RNA with A26U, C27G, U28A, C30U, A31G
DNA 1: CAATCTGAATTCCGGTCTCCC
DNA 2: TGGTGGCTACGACGGGATT
B36: UGAAAUG (DNA:RNA)
RNA: B6 RNA with C28A, U29A
DNA 1: CAATCTGAATTCCGGTCTCCC
DNA 2: TGGTGGCTACGACGGGATT

molecular target: T1, RBFOX1 RRM RbFoxmut (Fox-RRM*); assay: EMSA; HiTS-Eq, 1 nM pool, 10 min; buffer printed only for the single-RNA assays: 10 mM Tris pH 7.5, 150 mM NaCl, 3.4 mM EDTA, 0.001% NP-40, 30 C; conditions: tags: His6 N-terminal (pET28a); label: 5' 32P
How it was run: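 A pool of RNA with 7 randomized nucleotides, 5′-radiolabelled and with DNA-annealed flanks, was equilibrated at 1 nM for 10 min in 50 µL with purified RbFox RRM, wild type or mutant, across increasing protein concentrations. Free RNA was separated by 8% native PAGE, excised, reverse-transcribed, barcoded by PCR and sequenced. Relative association constants were obtained from read-count changes of each RNA species versus the control reaction and normalised to the cognate motif.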

| Binder | binding signal |
| --- | --- |
| B1 | 0.13 KA relative to UGCAUGU |
| B2 | 0.0529 KA relative to UGCAUGU |
| B3 | 0.0799 KA relative to UGCAUGU |
| B4 | 0.0746 KA relative to UGCAUGU |
| B5 | 0.105 KA relative to UGCAUGU |
| B6 | 0.272 KA relative to UGCAUGU |
| B7 | 0.121 KA relative to UGCAUGU |
| B8 | 0.0958 KA relative to UGCAUGU |
| B9 | 0.196 KA relative to UGCAUGU |
| B10 | 0.715 KA relative to UGCAUGU |
| B11 | 0.19 KA relative to UGCAUGU |
| B12 | 0.651 KA relative to UGCAUGU |
| B13 | 0.139 KA relative to UGCAUGU |
| B14 | 0.828 KA relative to UGCAUGU |
| B15 | 0.872 KA relative to UGCAUGU |
| B16 | 0.176 KA relative to UGCAUGU |
| B17 | 0.158 KA relative to UGCAUGU |
| B18 | 0.142 KA relative to UGCAUGU |

| Binder | binding signal |
| --- | --- |
| B19 | 1.03 KA relative to UGCAUGU |
| B20 | 0.171 KA relative to UGCAUGU |
| B21 | 0.141 KA relative to UGCAUGU |
| B22 | 0.107 KA relative to UGCAUGU |
| B23 | 0.105 KA relative to UGCAUGU |
| B24 | 0.0818 KA relative to UGCAUGU |
| B25 | 0.0717 KA relative to UGCAUGU |
| B26 | 0.112 KA relative to UGCAUGU |
| B27 | 0.208 KA relative to UGCAUGU |
| B28 | 0.574 KA relative to UGCAUGU |
| B29 | 0.24 KA relative to UGCAUGU |
| B30 | 0.12 KA relative to UGCAUGU |
| B31 | 0.0778 KA relative to UGCAUGU |
| B32 | 0.315 KA relative to UGCAUGU |
| B33 | 0.308 KA relative to UGCAUGU |
| B34 | 0.75 KA relative to UGCAUGU |
| B35 | 0.915 KA relative to UGCAUGU |
| B36 | 0.158 KA relative to UGCAUGU |
